Inconclusive results are not listed. The source made the active and inactive calls. Calls come from the whole dose curve; as a rule, active = well fitted curve in the direction sought with a large enough effect; inconclusive = small, poorly fitted or top-dose-only effect, or another doubt; inactive = no such curve, though single readings can be large or run the other way.
Target: Holo-[acyl-carrier-protein] synthase (Bacillus subtilis (strain 168)) (UniProt P96618)
Experiment: qHTS Assay for Inhibitors of Bacillus subtilis AcpS phosphopantetheinyl transferase (PPTase): SAR
Details: purified B. subtilis AcpS enzyme; Potency: PPTase activity; series mostly up to 57.1 µM; activity change, negative = inhibition: at the top concentration
Source text: The covalent attachment of a phosphopantetheinyl (4'-PP) arm to a variety of synthases and other proteins is a key posttranslational protein modification. The 4'-PP is installed on the proteins post-translationally from coenzyme A (CoA) on a conserved serine residue by action of phosphopantetheinyl transferase (PPTase) enzymes. Phosphopantetheinylation is essential for synthase activity, and removal of the PPTase gene precludes natural product synthesis in microorganisms, or in the case of fatty acid biosynthesis, renders the organism unviable. PPTase enzymes belong to a distinct structural superfamily. Within bacteria, these enzymes are grouped into two classes based upon primary structure, the AcpS-Type and Sfp-Type PPTases.
Sfp-type PPTases, corresponding to an activator of surfactin production in Bacillus subtilis, are responsible for modifying type I polyketide and nonribosomal peptide synthases of prokaryotes. Sfp-type PPTases are responsible for the activation of a variety of pathogen-associated virulence factors. Among these compounds are toxins such as mycolactone from Mycobacterium ulcerans, siderophores such as vibriobactin from Vibrio cholerae or mycobactin from Mycobacterium tuberculosis, as well as the mycolic acids which form the waxy cell wall of Mycobacteria. The biosyntheses of these natural products are considered attractive targets for drug design.
In search of small molecule Sfp-PPTase inhibitors, a fluorescence quenching assay was developed for detection of Bacillus subtilis Sfp-PPTase enzymatic activity in a miniaturized high-throughput format. The consensus ybbr acceptor peptide […] was N-terminally labeled with Black Hole Quencher-2 (BHQ-2) and used in combination with rhodamine-labeled coenzyme A as a co-substrate.
This project seeks to identify Sfp-PPTase inhibitors. This assay sought to determine the activity of these compounds with holo-acyl carrier protein synthase (AcpS) from E. coli, the canonical representative of the AcpS-PPTase subgrouping (vide supra). The evaluation utilized the qHTS assay format, with the only change being direct substitution of the enzyme.
NIH Chemical Genomics Center [NCGC]
NIH Molecular Libraries Probe Centers Network [MLPCN]
Assay Submitter (PI): Michale Burkart, University of California, San Diego
The assay was performed in a buffer consisting of 50mM HEPES-Na pH 7.6, 10mM MgCl2, 0.01% Nonidet P-40, and 0.01% BSA. Reagents (3 uL) were dispensed into a 1536-well black solid bottom plate (100 nM AcpS PPTase incolumns 1, 2, 5 through 48; buffer sans enzyme in columns 3 &4). DMSO solution of test articles (23 nL) were transferred via Kalypsys pintool equipped with 1,536-pin array. Following a room temperature incubation (15 min), enzyme reactions were initiated by the addition of substrate (1 uL , final concentration in the plte for rhodamine-CoA and BHQ-2-YbbR 5 uM and 12.5 uM, respectively). The plate was then centrifuged (15 s, 1000 rpm), and the fluorescence intensity recorded on a ViewLux High-throughput CCD imager (Perkin-Elmer, 525 nm excitation and 598 nm emission). The plate was then incubated at room temperature (30 min), after which a second read on the ViewLux was recorded. The fluorescence intensity difference over the 30-minute period was used to calculate the respective reaction rate for each well.

Activity change, negative = inhibition, inactive:
Cc1nc(CN(C)c2ncnc3ccc(-c4ccc5[nH]ncc5c4)cc23)cs1 55.2%
COc1cccc(NC(=S)N2CCN(c3cc(Cl)cc(Cl)c3)CC2)n1 8.03%
Cc1ccnc(NC(=S)N2CCCc3ccc(C(F)(F)F)cc32)c1 1.85%
Cc1ccnc(NC(=S)N[C@@H]2CCN(c3cccc(C(F)(F)F)c3)C2)c1 -1.64%
Cc1ccnc(NC(=S)Nc2cccc(C(F)(F)F)c2)c1 -5.9%
CC(Cc1ccccc1)C(=O)Nc1ccc(Cl)cc1C(=O)O (configuration not stated) -11.5%
CSC(Cc1ccc(Cl)cc1)C(=O)Nc1ccc(Cl)cc1C(=O)O (configuration not stated) 1.84%
FC(F)(F)c1cc(N2CCN(C(=S)Nc3cc(Cl)ccn3)CC2)cc(C(F)(F)F)c1 10.1%
Cc1ccnc(N=C(N)N2CCN(c3cccc(C(F)(F)F)c3)CC2)c1 15.1%
Cc1cc(C)nc(NC(=S)N2CCN(c3ncccc3C#N)CC2)c1 -7.03%

Potency, active:
Cc1ccnc(NC(=S)N2CCN(c3cc(C(F)(F)F)cc(C(F)(F)F)c3)CC2)c1 4.57 µM
Cc1cc(C)nc(NC(=S)N2CCN(c3ccc([N+](=O)[O-])cc3Cl)CC2)c1 6.46 µM

Reference: PubChem BioAssay AID602360 (National Center for Advancing Translational Sciences (NCATS), 2012)
